An excerpt weighted towards active compounds, which were near 28% of everything screened.
CYP2C19 activ: increases human CYP2C19 enzyme activity | 96,000 tested, under 10 active | P33261 | activation factor at 5 µM | AID 1025 | recombinant CYP2C19, luciferin-H EGE luminescence; hits give high values; 0 = fully inhibited enzyme, 1 = untreated enzyme;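 active = activation factor of at least 2 at 5 µM in the primary screen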;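 also: 0 = wells with 2.5 mM tranylcypromine and 1 = vehicle-only wells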
CD11b adhes inh: blocks human CD11b/CD18 adhesion to fibrinogen; P05107+P11215; K562 CD11b/CD18 adhesion to fibrinogen, ATPlite luminescence; Mn2+ added to activate the integrin; inhibition, % at 10 µM; 93,000 tested, 0.54% active; AID 1497;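 active = primary inhibition of 50% or more at 10 µM, then 40% or more on retest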
CYP2C9 act: increases human cytochrome P450 2C9 activity. P11712. recombinant CYP2C9, luciferin-H conversion, luminescence; hits give high values; factor 1 = untreated enzyme, 0 = blocked. activation factor at 5 µM. 96,000 tested, 1.4% active. AID 1024;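 active = activation factor of 2 or more for CYP2C9 at a 5 µM dose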;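 also: 0 = sulfaphenazole-blocked wells and 1 = vehicle-only wells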
Target sequence (P11712 whole entry, looked up): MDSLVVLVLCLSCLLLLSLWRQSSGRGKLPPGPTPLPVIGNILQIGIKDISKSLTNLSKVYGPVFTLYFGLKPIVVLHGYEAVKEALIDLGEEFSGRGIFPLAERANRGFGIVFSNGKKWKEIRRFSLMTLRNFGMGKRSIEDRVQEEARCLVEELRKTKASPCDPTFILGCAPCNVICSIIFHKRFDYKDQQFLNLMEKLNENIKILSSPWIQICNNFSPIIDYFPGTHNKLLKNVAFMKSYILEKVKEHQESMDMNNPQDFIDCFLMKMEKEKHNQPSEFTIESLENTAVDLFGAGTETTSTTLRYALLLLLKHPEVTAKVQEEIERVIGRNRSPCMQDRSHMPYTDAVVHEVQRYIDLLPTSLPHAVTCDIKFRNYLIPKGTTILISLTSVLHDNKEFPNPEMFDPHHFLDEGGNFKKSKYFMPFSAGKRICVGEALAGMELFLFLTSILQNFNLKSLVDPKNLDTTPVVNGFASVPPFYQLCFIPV
CYP2C19 inhib: human CYP2C19 inhibition; P33261; CYP2C19 Supersomes, luciferin-H EGE luminescence, 30 min; inhibition, % at 5 µM; 96,000 tested, 21% active;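 active = CYP2C19 inhibition above a set limit at 5 µM in the primary screen, cut at about 50% in these data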;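 also: plate controls were negative control wells for no effect and 2.5 mM tranylcypromine positive control for full effect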
CYP2C9 inh: inhibitors of human CYP2C9. inhibition, % at 5 µM. AID 777. 96,000 tested, 20% active. CYP2C9 Supersomes, luciferin-H conversion, luminescence;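 active = blocking of liver enzyme CYP2C9 beyond about 50% at 5 µM, limit read from the data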
CD11b adhes enh: increases human CD11b/CD18 adhesion to fibrinogen. AID 1499. activation, % at 10 µM. K562 CD11b/CD18 adhesion to fibrinogen, ATPlite luminescence. 93,000 tested, 0.07% active. P05107+P11215;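 active = 10 µM primary screen giving 50% or more activity, confirmed by 40% or more on retest at that dose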
Starred values were filed as active, the others as inactive; x = no result given.

SMILES	CYP2C19 activ	CD11b adhes inh	CYP2C9 act	CYP2C19 inhib	CYP2C9 inh	CD11b adhes enh
COc1cccc(Nc2ncccc2C(=O)Nc2ccccc2)c1	0.8	-2.6	0.7	22.2	25.4	-3.7
CC(=O)c1cc(C)ccc1OC(=O)CCN1C(=O)C2C3c4ccccc4C(c4ccccc43)C2C1=O (stereo not drawn)	0.8	x	0.9	23.3	6.1	x
Cc1ccc2c(CC(=O)NCc3ccco3)coc2c1C	0	11.4	1.5	98.9*	-53.8	-5.0
Cc1ccccc1-n1c(SC(C)C(=O)N2CCN(C)CC2)nc2ccccc2c1=O (stereo not drawn)	1.1	-7.7	1.1	-12.8	-7.6	-1.9
O=C(COC(=O)c1cccs1)NCc1ccc2c(c1)OCO2	0.2	7.5	0.3	77.5*	69.4*	0.1
CC(=O)N1CCc2cc(S(=O)(=O)NCCC(=O)NC3CCCc4ccccc43)ccc21 (stereo not drawn)	0.9	13.2	0.8	9.0	16.6	-0.5
COCCCNS(=O)(=O)c1ccc(OC)c(Cl)c1Cl	0.1	-5.8	3.7*	88.0*	-267.9	-0.3
C=CCON1C(=O)c2ccccc2C1=O	1	-8.6	1	1.0	0.4	1.3
CC(C)C(=O)N1C2CCC1CC(O)(c1ccc(F)cc1)C2 (stereo not drawn)	1	x	0.8	-3.6	20.9	x
CCc1nc(SCC(=O)NNC(=O)C2CCCCC2)c2ccccc2n1	1	x	1.8	-4.5	-81.3	x
Cc1oc2cc(O)ccc2c(=O)c1N1C(=O)c2ccccc2C1=O	1.1	9.9	2.2*	-7.8	-118.4	-5.7
CCOc1ccccc1N(CC(=O)Nc1ccc2c(c1)OCO2)S(C)(=O)=O	0.9	-2.1	0.7	12.1	32.2	0.4
COC(=O)c1ccc(C(=O)OC)c(NC(=O)CSc2cccc[n+]2[O-])c1	1.1	-16.4	1	-15.0	-2.8	-4.4
COC(=O)COc1ccc(S(=O)(=O)Nc2ccc3c(c2)OCO3)cc1Cl	0	14.1	0.3	97.6*	69.6*	1.7
O=C1c2ccccc2C(=O)N1CCc1nc(-c2ccc(Cl)cc2)no1	0.8	-6.5	0.7	22.3	29.4	-2.0
COc1ccccc1CNC(=O)CCN1C(=O)COc2ccccc21	0.5	x	1.7	50.0*	-65.1	x
COc1ccccc1NC(=O)CC(NC1CCCCC1)C(=O)O (stereo not drawn)	x	-7.7	x	x	x	5.3
COc1ccc(CCNC(=O)C2CCC(CNc3c(N4CCCC4)c(=O)c3=O)CC2)cc1OC (stereo not drawn)	1	-9.2	1	-4.5	-3.7	-6.3
CC1CCN(S(=O)(=O)c2ccc3ncn(CC(=O)N(C)Cc4ccccc4)c(=O)c3c2)CC1	0.8	x	0.5	18.1	48.6	x
OC1(C2(O)CC(c3ccccc3)ON2)CCCCC1 (stereo not drawn)	0.2	-4.8	0.9	77.0*	10.2	-0.9
COC(=O)c1ccc(N2CCN(S(=O)(=O)c3ccc4ccccc4c3)CC2)c([N+](=O)[O-])c1	1.1	28.5	1	-7.4	1.4	-2.0
Cc1c(NS(=O)(=O)c2ccc3[nH]c(=O)[nH]c3c2)c(=O)n(-c2ccccc2)n1C	1.1	6.0	1	-13.4	0.3	0.5
O=C(Oc1cccc(Nc2ncnc3ccccc23)c1)c1ccccc1Cl	0.9	96.2	0.4	13.9	57.2*	-8.6
CCOc1ccc(S(=O)(=O)N2CCN(C(=O)c3cccn3C)CC2)cc1	0.4	19.2	0.8	63.5*	22.2	5.4
CC(C)N1CC(O)=C(c2ccccc2)C1=N	1.1	4.3	1	-9.0	2.8	-1.8
SMILES	CYP2C19 activ	CD11b adhes inh	CYP2C9 act	CYP2C19 inhib	CYP2C9 inh	CD11b adhes enh
CCC(C)(C)n1nnnc1C(c1ccc(C)cc1)N1CCSCC1 (stereo not drawn)	0.9	22.1	0.8	6.7	19.1	0.9
COc1cc(NC(=S)NCc2ccco2)cc(OC)c1	0.3	-23.1	0.9	67.4*	10.3	-1.4
O=C(NCc1ccc2c(c1)OCO2)c1ccc(Cl)c(S(=O)(=O)N2CCOCC2)c1	0.6	-3.4	0.3	38.1	68.0*	-2.6
COC(=O)C1=C(C)NC(C)=C(C(=O)OC)C1/C=C/c1ccccc1	0.5	-30.1	0.4	46.7	55.2*	0.3
CC(C)N1CCc2c(sc(N)c2C#N)C1	1.2	-1.2	1.1	-17.8	-9.1	2.5
COC(=O)c1sc(Nc2ccccc2)nc1C	0.4	-4.9	0.7	58.3*	29.0	-0.4
Cc1cc(C(=O)COC(=O)c2n[nH]c3ccccc23)c(C)n1C	0.6	-3.6	1.6	42.9	-62.7	-0.7
Cc1ccc(C(C)C)c(Oc2nnnn2-c2ccccc2)c1	0.1	9.3	0.2	90.6*	75.9*	-4.2
Cc1ccc(NCc2nnc(SCC(=O)Nc3ncc(C)s3)n2CC2CCCO2)c(C)c1 (stereo not drawn)	0.7	10.9	0.7	26.9	25.1	-3.6
CC(=O)NC(CC(=O)Nc1cccc(S(=O)(=O)N2CCCCC2)c1)c1ccccc1 (stereo not drawn)	0.9	-47.8	0.6	7.5	37.8	0.0
N#CCSc1nc(-c2ccccc2)cs1	0.4	6.9	1.5	56.3*	-50.6	-0.4
Cc1cc(NC(c2cccnc2)c2ccc3cccnc3c2O)no1 (stereo not drawn)	0.7	8.6	0.7	30.1	34.2	-3.0
CCOC(=O)N1CCN(C(=O)COc2ccc(Br)cc2Cl)CC1	0.1	-1.4	0.6	86.1*	36.5	-2.1
Cc1ccc(Cl)cc1N1CCN(C(=O)c2ccc(NS(=O)(=O)c3c(C)noc3C)cc2)CC1	0.9	21.4	0	14.6	99.5*	-1.5
C/C(CC1CC(COCCC(C)C)OC1=O)=N\NC(N)=S (stereo not drawn)	1	x	1.2	-0.9	-24.6	x
CCC(CO)Nc1nc(CN2CCCCC2)nc2scc(-c3ccccc3)c12 (stereo not drawn)	x	10.3	x	x	x	4.0
CCOc1cc(C)c(Cl)cc1S(=O)(=O)n1cnc2ccccc21	0.7	21.0	1	25.3	0.5	-3.2
Cc1ccc(CC(NC(=O)c2ccccc2)C(=O)NC(C)C(=O)O)cc1 (stereo not drawn)	0.9	-22.8	1	6.6	-2.8	-3.5
O=C(c1cccs1)N1CCC(N2CCN(c3ccccc3)CC2)CC1	1	4.1	1	4.9	-0.6	-0.7
CCOC(=O)Nc1ccc2c(c1)N(C(=O)CCN(C)C)c1ccccc1S2	0.8	x	1	22.6	2.5	x
CC1CCCCN1S(=O)(=O)c1ccc(C(=O)Nc2sccc2C(N)=O)cc1 (stereo not drawn)	1.1	34.1	0	-5.6	97.1*	-6.4
Cc1ccc(C(=O)NCc2ccco2)cc1Br	0.3	-44.0	1.3	70.2*	-31.6	2.1
O=C(NC1CC1)C1=COCCO1	1.2	-61.7	1	-15.5	1.3	0.6
